# Compound activity (PubChem BioAssay)
# Most compounds without a hit are left out; they make up all but 11% or so of the library.
# HCV inhibitor = blocks hepatitis C virus | Huh7.5.1 HCVcc-Cre infection, luciferase reporter, 44 h | Potency, µM (highest dose often 41.8 µM), without a hit: at the highest dose activity change, negative = inhibition, most hits filed as inhibitors | 340,000 compounds, 3.4% hits | AID 651820
#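 Cells seeded at 1,000/well and cultured 4 h, then compounds added followed by HCVcc-Cre virus (~0.5 moi). After 44 h further culture, luciferase substrate was added, plates held 15 min at room temperature, and luminescence read for 15 sec.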
# Pf growth 48h = inhibits P. falciparum growth in the first generation, 48 h. P. falciparum luciferase growth in erythrocytes, 48 h. Potency, µM (titrated, usually from 28.7 µM), inactives show top-dose activity change, negative = inhibition, actives largely listed as inhibitors. 310,000 compounds, 5.9% hits
#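 In quantitative HTS format, infected erythrocytes bearing luciferase-reporter parasites were treated for a single generation at 37 C. Luminescence after adding detection reagent served as the growth measure.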
# Pf growth 96h = P. falciparum growth inhibition at 96 hours | P. falciparum luciferase reporter growth, 96 h | Potency, µM (top dose mostly 28.7 µM), for inactives: at the top dose activity change, negative = inhibition, usual class: inhibitors | 320,000 compounds, 6.9% hits | AID 504834
#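 Delayed-death screen, second-generation endpoint: infected erythrocytes, 2% hematocrit, 0.05% parasitemia final; 96 hours at 37 C, 5% CO2; luciferase detection reagent; luminescence decrease equals reduced growth.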
# AMA1 RON2 block = disrupts binding of P. falciparum AMA1 to RON2 | AlphaScreen AMA1-biotinylated RON2 peptide binding | Potency, µM (top dose mostly 58.2 µM), inactives show at the top dose activity change, negative = inhibition, actives largely listed as inhibitors | 360,000 compounds, 0.2% hits;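 further: 0% = vehicle wells and -100% = peptide control; nearly all actives have a fitted effect of over 45% in size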
#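 AMA1 (3D7) with his tag at 25 nM final met compounds first, then biotinylated RON2 peptide at 25 nM; detection used donor plus acceptor beads, 10 µg/mL apiece, read by AlphaScreen after 30 min at room temperature.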
# * = called active by the depositor; u = inconclusive; x = no result given; [ ] = dose if it differs, or a comment. The call rests on the fitted dose curve; in most records, active means well fitted curve in the direction sought with a large enough effect; inconclusive means small, poorly fitted or top-dose-only effect, or another doubt; inactive means no such curve, though single readings can be large; an effect the other way counts as inactive or inconclusive. Unless noted, on the % scale 0 is the no-effect control and ±100 the full control effect; potency means the concentration at half of the fitted maximal effect.
SMILES,HCV inhibitor,Pf growth 48h,Pf growth 96h,AMA1 RON2 block
COCCn1nnnc1CN1CCC(Cc2ccccc2)CC1,5%,-15%,2.6µM*,u
CCN(CC)c1ccc2nc3ccccc3[n+](CC)c2c1,6.3µM*,0%,u,u
CCN(CC)S(=O)(=O)c1ccc2[nH]cc(C(=O)NCCN3CCCCCC3)c(=O)c2c1,-10%,1.9µM*,209%,0%
CC(NC(=O)c1ccco1)c1nc(-c2ccc(C(C)(C)C)cc2)no1 (stereo not drawn),16µM*,-4%,u,-20%
CC(=O)Nc1ccc(NC(=O)Nc2ccccc2)cc1,9%,98%,103%,-5%
Cc1ccc(C)c(OCc2cc(C(=O)NC3CCOC(C)(C)C3)no2)c1 (stereo not drawn),x,-3%,10µM*,0%
Nc1ncnc2c1ncn2[C@@H]1O[C@H](C(=O)Nc2ccc(C(=O)N3CCCCC3)cc2)[C@@H](O)[C@H]1O,x,x,x,-1%
CC(C)[C@H](NC(=O)N1c2ccccc2NC(=O)[C@@H]1C(C)C)C(=O)N1CCC[C@H]1C(=O)O,12%,7%,53%,4%
CC(=O)c1ccc(NC(=O)C(C)Sc2nnc(C3CCCCC3)o2)cc1 (stereo not drawn),x,27%,u,x
Cc1ccc2nc(N(CCCN(C)C)C(=O)c3sc4ccccc4c3Cl)sc2c1,u,33%,-15%,u
C=CCC(NC(=O)N(C)C)(C(=O)OC)C(C)O (stereo not drawn),x,x,x,-7%
O=C1N=C2N(CCN3CCCCC3)c3ccccc3N2/C1=C\c1ccc([N+](=O)[O-])o1,x,-13%,32%,x
COc1cccc(CN(C(=O)c2ccc([N+](=O)[O-])cc2)C2CCS(=O)(=O)C2)c1 (stereo not drawn),21%,9%,0%,11%
COc1ccc(OC)c(Nc2nc(-c3ccncc3)nc3ccccc23)c1,4.5µM*,1.9µM*,1.9µM*,13%
COc1cccc(C(=O)Nc2sc3c(c2C(=O)O)CCCC3)c1,13µM*,29%,59%,0%
CCCCCCCCCC[N+](C)(C)CC/C=C1/c2ccccc2Sc2ccc(Cl)cc21,u,x,3.7µM*,-15%
COc1ccc(C2=NN(C(=O)CN3CCCC3)C(c3ccc(OC)cc3)C2)cc1 (stereo not drawn),-15%,u,u,-9%
O=C(NC(=S)N1CCN(c2ccccc2)CC1)c1ccccc1,x,10µM*,4.7µM*,x
C(=N\Nc1nc2ccccc2[nH]1)/c1ccncc1,-20%,u,0%,3%
COc1ccc(C(=O)C2CCN(C(=O)c3ccc(F)cc3)CC2)cc1,25µM*,-8%,u,3%
CC(=O)Nc1ccc2c(c1)CN(c1cc(C)ccc1C)CO2,-1%,6%,u,-9%
Cc1ccc(C(=O)N2CC=C(c3ccccc3)CC2)s1,-3%,10µM*,1%,0%
O=C(Nc1ccccc1)C1=C[C@@H](C2CCCCC2)C[C@@H](OCCCCO)O1,0.32µM*,98%,0%,2%
COc1ccc(S(=O)(=O)N(C(=O)c2ccco2)c2cc3sc(=O)oc3c3ccccc23)cc1,0%,u,44%,-25%
Cc1cc(N2CCN(C(C(=O)NC3CCCC3)c3ccco3)CC2)c2ccccc2n1 (stereo not drawn),x,x,x,-10%
SMILES,HCV inhibitor,Pf growth 48h,Pf growth 96h,AMA1 RON2 block
C/C(=N\Nc1ccc(C(=O)O)cc1)c1ccc(S(=O)(=O)NCc2ccco2)cc1,22%,87%,25%,39%
CCOC(=O)[C@H]1[C@H]2COc3cc(OC)ccc3[C@@H]2N2C(=O)CN(CCc3c[nH]c4ccccc34)C(=O)[C@@]12C,-11%,7.4µM*,u,-5%
CN(C)CCN(C(=O)c1ccccc1Cl)c1nc2c(Cl)cccc2s1,-15%,u,u,u
COc1ccc(C2=NN(C(=O)CN3CCCCC3)C(c3ccc(OC)cc3)C2)cc1 (stereo not drawn),-15%,u,u,-9%
CNCC(=O)NC(CCCN=C(N)N)C(=O)NC(C(=O)NC(Cc1ccc(O)cc1)C(=O)NC(C(=O)NC(Cc1cnc[nH]1)C(=O)N1CCCC1C(=O)NC(C)C(=O)O)C(C)C)C(C)C (stereo not drawn),x,-3%,4%,x
Cc1nc(SCc2ccc(C#N)cc2)n[nH]1,15%,6%,13µM*,5%
Cc1cccc(-c2nc(CS(=O)CC(=O)NC3CCCC(C)C3C)c(C)o2)c1 (stereo not drawn),-17%,41%,51%,12%
NS(=O)(=O)c1ccc(N/N=C/c2cn(-c3ccccc3)nc2-c2cccs2)cc1,1.8µM*,0.19µM*,0.066µM*,-14%
C=CCSC1=C(C#N)C(c2ccccc2Cl)CC(=O)N1 (stereo not drawn),12%,3%,3.3µM*,-1%
Cc1cc2cc(NC(=O)c3ccco3)ccc2[nH]1,-20%,131%,17%[5.75 µM],-11%
COC(=O)c1ccc(NC(=S)NC2CCc3ccccc32)cc1 (stereo not drawn),2%,u,48%,-4%
CC(=O)N1CCN(CC(=O)Nc2ccc3c(c2)CCC3)CC1,-1%,11%,19%,13%
O=C(Cc1ccccc1)Nc1ccccc1C(=O)NCC1CCCO1 (stereo not drawn),19%,-8%,13µM*,-7%
COC(=O)Cn1cc(C(=O)C(C)(C)C)c2ccccc21,-10%,18%,2%,10%
Cc1cccc(N(C)S(=O)(=O)c2csc(C(N)=O)c2)c1,7%,-11%,0.66µM*,5%
COc1cccc(C(=O)NCC2CCN(c3ccc(S(=O)(=O)N4CCOCC4)cc3)CC2)c1,u,12µM*,5.2µM*,-13%
CC1CCN(C(=O)COc2ccc(S(=O)(=O)N3CCOCC3)cc2)CC1,7%[8.37 µM],u,-11%,2%
CN(C)P(=O)(Nc1cccc2ccccc12)Nc1cccc2ccccc12,8%,4.7µM*,u,-13%
CCOC(=O)c1cc(C)n(Cc2ccc(OCC)c(OC)c2)c1C,11µM*,1.7µM*,x,-24%
Cn1c(C(=O)O)c(S(=O)(=O)c2ccc(Cl)cc2)c2ccccc21,2%,31%,-11%,10%
COCCNC(=O)/C(C#N)=C/c1c(N2CCN(c3ccccc3)CC2)nc2c(C)cccn2c1=O,-20%,13µM*,u,6%
COC(=O)c1cc(Br)cn1S(=O)(=O)c1ccccc1,-7%,x,30%,18%
COc1ccc(/C=N/NC(=O)c2ccc3ccccc3c2)cc1OS(=O)(=O)c1ccc(NC(C)=O)cc1,u,u,u,10%
O=C(NCc1ccco1)c1cccc2ccccc12,2%,8%,15%,-1%
